# Results taken from paper PMC7862700, “An all-to-all approach to the identification of sequence-specific readers for epigenetic DNA modifications on cytosine”.
# Key:
# Test in all cases: DAPPL (digital affinity profiling via proximity ligation, sequencing); 10 mM Tris-HCl pH 7.5, 50 mM NaCl, 1 mM DTT, 4% glycerol, room temperature, 30 min; GST-TFs on glutathione beads, 16-mer random dsDNA library, 0.1% formaldehyde crosslink after washing; high values mean tight binding
# FLI1 = biological target: T1, FLI1 (Homo sapiens, UniProt Q01543 1-452); conditions: protein: recombinant; tags: N-terminal GST; dsDNA, one strand shown
# T1 sequence: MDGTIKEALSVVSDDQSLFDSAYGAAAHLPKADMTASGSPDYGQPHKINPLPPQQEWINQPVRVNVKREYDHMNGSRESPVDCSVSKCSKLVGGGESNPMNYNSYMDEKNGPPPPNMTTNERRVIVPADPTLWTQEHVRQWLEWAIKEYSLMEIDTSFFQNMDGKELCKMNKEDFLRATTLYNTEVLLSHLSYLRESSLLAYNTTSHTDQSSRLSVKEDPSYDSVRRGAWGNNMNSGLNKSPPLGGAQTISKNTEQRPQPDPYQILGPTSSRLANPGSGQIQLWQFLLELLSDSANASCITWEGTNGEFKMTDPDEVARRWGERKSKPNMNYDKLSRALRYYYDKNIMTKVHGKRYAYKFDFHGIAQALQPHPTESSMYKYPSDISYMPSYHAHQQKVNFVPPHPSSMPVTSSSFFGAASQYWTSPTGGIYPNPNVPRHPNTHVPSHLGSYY
# How it was run: (§1)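 Binding signal is defined as a hexamer's read frequency for one factor over its frequency for the tag-only sample. To obtain reads, GST-fused human transcription factors were expressed in yeast, captured on glutathione beads, barcoded with DNA and pooled with that sample. Pools met 200 nmole of a 16-mer random double-stranded DNA library in Tris/NaCl/DTT/glycerol buffer for 30 min at room temperature before washing, 0.1% formaldehyde crosslinking, proximity ligation (BsaI/T4 ligase, 1 h, 37 °C), PCR and Illumina NextSeq500 sequencing.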
# ELK1 = biological target: T2, ELK1 (Homo sapiens, UniProt P19419 1-428); conditions: protein: recombinant; tags: N-terminal GST; dsDNA, one strand shown
# T2 sequence: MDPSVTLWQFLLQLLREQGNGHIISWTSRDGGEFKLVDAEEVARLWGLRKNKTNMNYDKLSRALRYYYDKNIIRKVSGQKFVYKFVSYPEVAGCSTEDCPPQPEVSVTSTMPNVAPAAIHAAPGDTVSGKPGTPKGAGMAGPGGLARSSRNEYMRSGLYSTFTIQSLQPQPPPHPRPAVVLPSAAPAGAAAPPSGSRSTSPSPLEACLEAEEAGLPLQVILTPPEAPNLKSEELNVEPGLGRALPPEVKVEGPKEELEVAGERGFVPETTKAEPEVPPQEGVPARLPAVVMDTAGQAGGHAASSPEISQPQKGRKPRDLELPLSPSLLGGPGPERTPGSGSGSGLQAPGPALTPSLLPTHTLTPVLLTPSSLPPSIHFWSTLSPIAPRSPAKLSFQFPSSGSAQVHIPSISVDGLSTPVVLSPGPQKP
# How it was run: as §1
# GABPA = biological target: T3, GABPA (Homo sapiens, UniProt Q06546 1-454); conditions: protein: recombinant; tags: N-terminal GST; dsDNA, one strand shown
# T3 sequence: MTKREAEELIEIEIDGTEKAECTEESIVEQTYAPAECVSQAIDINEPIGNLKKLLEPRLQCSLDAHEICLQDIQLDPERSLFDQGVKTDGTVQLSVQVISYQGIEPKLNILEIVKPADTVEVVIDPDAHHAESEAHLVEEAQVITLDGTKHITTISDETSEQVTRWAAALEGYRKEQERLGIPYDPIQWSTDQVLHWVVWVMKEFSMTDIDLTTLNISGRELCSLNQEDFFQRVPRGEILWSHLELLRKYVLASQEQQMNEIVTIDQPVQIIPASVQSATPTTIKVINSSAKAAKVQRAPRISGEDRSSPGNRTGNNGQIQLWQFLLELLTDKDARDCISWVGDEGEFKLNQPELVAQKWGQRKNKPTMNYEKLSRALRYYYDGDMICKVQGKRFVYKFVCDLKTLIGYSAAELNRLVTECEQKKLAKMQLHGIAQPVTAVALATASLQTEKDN
# How it was run: as §1
# ERG = biological target: T4, ERG (Homo sapiens, UniProt P11308 1-479); conditions: protein: recombinant; tags: N-terminal GST; dsDNA, one strand shown
# T4 sequence: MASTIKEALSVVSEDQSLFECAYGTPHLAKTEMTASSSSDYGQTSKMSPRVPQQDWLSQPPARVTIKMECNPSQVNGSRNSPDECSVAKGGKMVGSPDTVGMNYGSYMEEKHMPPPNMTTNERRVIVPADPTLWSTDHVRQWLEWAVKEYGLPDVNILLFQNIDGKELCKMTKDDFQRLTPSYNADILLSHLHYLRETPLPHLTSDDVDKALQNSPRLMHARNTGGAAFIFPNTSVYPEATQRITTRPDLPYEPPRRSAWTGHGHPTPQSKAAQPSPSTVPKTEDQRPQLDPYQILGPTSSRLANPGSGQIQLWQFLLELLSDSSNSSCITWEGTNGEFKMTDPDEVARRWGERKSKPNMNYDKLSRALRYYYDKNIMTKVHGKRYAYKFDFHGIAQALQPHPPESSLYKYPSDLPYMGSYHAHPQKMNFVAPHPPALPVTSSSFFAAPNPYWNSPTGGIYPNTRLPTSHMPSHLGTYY
# How it was run: as §1
# ELF1 = ELF1 (Homo sapiens, UniProt P32519 1-619); conditions: protein: recombinant; tags: N-terminal GST; dsDNA, one strand shown
# How it was run: as §1
# EHF = biological target: T5, EHF (Homo sapiens, UniProt Q9NZC4 1-300); conditions: protein: recombinant; tags: N-terminal GST; dsDNA, one strand shown
# T5 sequence: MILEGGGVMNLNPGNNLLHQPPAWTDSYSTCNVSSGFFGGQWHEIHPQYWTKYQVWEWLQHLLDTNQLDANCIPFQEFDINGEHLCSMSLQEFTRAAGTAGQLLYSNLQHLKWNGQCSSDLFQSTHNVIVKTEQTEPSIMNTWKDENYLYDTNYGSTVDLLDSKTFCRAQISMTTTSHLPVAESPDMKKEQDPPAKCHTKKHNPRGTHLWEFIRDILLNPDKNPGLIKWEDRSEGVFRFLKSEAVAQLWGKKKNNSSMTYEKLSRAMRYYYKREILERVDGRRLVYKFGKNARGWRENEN
# How it was run: as §1
# SPI1 = SPI1 (Homo sapiens, UniProt P17947 1-270); conditions: protein: recombinant; tags: N-terminal GST; dsDNA, one strand shown
# How it was run: as §1
# SPIB = SPIB (Homo sapiens, UniProt Q01892 1-262); conditions: protein: recombinant; tags: N-terminal GST; dsDNA, one strand shown
# How it was run: as §1
# ELK3 = biological target: T6, ELK3 (Homo sapiens, UniProt P41970 1-407); conditions: protein: recombinant; tags: N-terminal GST; dsDNA, one strand shown
# T6 sequence: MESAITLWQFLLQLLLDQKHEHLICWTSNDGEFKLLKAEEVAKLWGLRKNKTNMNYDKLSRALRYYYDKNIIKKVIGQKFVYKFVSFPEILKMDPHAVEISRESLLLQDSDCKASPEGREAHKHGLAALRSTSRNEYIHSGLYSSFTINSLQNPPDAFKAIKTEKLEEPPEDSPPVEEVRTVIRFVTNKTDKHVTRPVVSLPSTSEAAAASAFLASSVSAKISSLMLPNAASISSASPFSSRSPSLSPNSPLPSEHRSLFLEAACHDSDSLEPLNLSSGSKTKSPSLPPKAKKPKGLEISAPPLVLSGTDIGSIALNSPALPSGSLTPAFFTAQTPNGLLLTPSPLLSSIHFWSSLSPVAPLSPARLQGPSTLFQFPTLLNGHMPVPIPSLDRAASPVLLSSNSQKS
# How it was run: as §1
# FEV = biological target: T7, FEV (Homo sapiens, UniProt Q99581 1-238); conditions: protein: recombinant; tags: N-terminal GST; dsDNA, one strand shown
# T7 sequence: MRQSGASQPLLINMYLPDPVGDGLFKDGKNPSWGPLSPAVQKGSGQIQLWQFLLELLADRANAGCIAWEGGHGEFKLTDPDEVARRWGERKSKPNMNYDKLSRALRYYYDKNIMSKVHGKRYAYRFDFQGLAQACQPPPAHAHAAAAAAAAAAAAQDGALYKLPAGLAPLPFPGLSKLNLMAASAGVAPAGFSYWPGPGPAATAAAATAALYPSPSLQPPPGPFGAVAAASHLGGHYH
# How it was run: as §1
# ETV5 = ETV5 (Homo sapiens, UniProt P41161 1-510); conditions: protein: recombinant; tags: N-terminal GST; dsDNA, one strand shown
# How it was run: as §1
# HSF1 = HSF1 (Homo sapiens, UniProt Q00613 1-529); conditions: protein: recombinant; tags: N-terminal GST; chain copies: 3; dsDNA, one strand shown
# How it was run: as §1
# SPIC = biological target: T8, SPIC (Homo sapiens, UniProt Q8N5J4 1-248); conditions: protein: recombinant; tags: N-terminal GST; dsDNA, one strand shown
# T8 sequence: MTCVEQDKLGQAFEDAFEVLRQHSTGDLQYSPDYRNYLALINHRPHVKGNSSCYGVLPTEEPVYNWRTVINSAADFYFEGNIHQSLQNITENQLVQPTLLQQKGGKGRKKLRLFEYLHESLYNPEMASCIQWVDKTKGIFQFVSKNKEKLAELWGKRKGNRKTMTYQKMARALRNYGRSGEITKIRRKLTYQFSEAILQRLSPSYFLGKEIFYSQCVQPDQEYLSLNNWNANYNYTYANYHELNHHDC
# How it was run: as §1
# ELF4 = ELF4 (Homo sapiens, UniProt Q99607 1-663); conditions: protein: recombinant; tags: N-terminal GST; dsDNA, one strand shown
# How it was run: as §1
# ELK4 = biological target: T9, ELK4 (Homo sapiens, UniProt P28324-2 1-405); conditions: protein: recombinant; tags: N-terminal GST; dsDNA, one strand shown
# T9 sequence: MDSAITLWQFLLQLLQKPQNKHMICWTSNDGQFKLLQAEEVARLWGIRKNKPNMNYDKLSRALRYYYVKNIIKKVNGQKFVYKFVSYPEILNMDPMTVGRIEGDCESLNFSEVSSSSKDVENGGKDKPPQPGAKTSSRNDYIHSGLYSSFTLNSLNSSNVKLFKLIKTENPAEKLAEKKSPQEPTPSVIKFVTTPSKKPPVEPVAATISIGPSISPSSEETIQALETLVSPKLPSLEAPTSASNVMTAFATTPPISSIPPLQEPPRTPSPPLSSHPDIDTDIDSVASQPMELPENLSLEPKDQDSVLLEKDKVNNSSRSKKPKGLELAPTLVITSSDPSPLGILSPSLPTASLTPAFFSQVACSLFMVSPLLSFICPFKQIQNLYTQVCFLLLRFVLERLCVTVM
# How it was run: as §1
# ETV2 = biological target: T10, ETV2 (Homo sapiens, UniProt O00321 1-342); conditions: protein: recombinant; tags: N-terminal GST; dsDNA, one strand shown
# T10 sequence: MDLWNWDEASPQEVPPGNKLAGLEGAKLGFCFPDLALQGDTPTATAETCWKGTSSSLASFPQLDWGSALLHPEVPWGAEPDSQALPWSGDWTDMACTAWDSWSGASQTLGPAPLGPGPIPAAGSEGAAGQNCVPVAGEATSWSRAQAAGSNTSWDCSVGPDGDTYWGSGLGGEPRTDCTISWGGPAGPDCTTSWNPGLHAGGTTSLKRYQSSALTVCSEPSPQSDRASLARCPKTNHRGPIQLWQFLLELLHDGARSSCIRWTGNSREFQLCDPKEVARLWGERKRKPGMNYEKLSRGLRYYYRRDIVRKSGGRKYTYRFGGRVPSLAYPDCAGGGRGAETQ
# How it was run: as §1
# ELF3 = biological target: T11, ELF3 (Homo sapiens, UniProt P78545 1-371); conditions: protein: recombinant; tags: N-terminal GST; dsDNA, one strand shown
# T11 sequence: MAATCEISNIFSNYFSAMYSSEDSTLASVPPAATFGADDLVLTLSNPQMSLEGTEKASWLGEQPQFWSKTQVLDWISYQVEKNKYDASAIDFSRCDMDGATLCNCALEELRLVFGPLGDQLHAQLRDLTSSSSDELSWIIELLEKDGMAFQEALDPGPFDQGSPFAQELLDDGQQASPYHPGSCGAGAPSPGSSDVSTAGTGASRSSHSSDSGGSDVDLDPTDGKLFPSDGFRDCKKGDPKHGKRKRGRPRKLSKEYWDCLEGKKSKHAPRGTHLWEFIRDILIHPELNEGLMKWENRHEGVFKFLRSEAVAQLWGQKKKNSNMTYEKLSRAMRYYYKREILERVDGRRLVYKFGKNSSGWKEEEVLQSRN
# How it was run: as §1
# CRX = CRX (Homo sapiens, UniProt O43186 1-299); conditions: protein: recombinant; tags: N-terminal GST; dsDNA, one strand shown
# How it was run: as §1
# ETV1 = ETV1 (Homo sapiens, UniProt P50549 1-477); conditions: protein: recombinant; tags: N-terminal GST; dsDNA, one strand shown
# How it was run: as §1
# Chain of HSF1 (Q00613 whole entry): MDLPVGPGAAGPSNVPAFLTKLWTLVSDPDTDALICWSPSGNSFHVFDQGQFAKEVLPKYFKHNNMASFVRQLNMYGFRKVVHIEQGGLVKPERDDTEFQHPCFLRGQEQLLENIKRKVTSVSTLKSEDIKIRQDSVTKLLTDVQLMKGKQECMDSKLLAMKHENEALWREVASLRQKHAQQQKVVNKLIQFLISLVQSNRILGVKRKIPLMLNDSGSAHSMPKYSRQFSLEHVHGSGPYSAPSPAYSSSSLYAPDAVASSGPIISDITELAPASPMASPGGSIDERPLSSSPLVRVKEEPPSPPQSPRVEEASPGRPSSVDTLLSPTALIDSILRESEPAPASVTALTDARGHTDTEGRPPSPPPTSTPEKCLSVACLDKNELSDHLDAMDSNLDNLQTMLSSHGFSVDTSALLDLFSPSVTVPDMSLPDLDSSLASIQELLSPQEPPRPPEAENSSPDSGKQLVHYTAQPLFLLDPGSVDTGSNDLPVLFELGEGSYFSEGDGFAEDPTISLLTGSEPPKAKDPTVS
# Chain of ETV1 (P50549 whole entry): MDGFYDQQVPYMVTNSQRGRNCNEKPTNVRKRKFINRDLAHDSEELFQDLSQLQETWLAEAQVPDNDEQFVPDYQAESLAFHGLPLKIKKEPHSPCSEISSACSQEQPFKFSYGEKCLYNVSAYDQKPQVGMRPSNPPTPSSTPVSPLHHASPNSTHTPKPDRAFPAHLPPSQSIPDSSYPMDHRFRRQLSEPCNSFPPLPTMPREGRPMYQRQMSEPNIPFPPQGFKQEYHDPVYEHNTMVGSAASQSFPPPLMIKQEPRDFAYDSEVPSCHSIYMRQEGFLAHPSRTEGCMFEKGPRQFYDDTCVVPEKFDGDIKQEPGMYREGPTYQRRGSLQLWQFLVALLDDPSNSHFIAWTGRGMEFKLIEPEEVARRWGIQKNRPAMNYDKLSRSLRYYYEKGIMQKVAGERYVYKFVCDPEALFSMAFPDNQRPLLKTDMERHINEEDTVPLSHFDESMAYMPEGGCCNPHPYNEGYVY
# Chain of CRX (O43186 whole entry): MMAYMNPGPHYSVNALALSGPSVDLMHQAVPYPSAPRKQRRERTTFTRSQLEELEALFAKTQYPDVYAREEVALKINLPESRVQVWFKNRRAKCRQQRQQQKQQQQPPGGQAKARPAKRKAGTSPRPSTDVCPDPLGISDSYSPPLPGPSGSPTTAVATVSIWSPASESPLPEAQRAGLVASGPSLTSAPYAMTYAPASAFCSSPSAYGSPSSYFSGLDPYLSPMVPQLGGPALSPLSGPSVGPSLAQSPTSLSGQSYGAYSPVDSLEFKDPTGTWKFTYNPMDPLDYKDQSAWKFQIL
# Chain of ETV5 (P41161 whole entry): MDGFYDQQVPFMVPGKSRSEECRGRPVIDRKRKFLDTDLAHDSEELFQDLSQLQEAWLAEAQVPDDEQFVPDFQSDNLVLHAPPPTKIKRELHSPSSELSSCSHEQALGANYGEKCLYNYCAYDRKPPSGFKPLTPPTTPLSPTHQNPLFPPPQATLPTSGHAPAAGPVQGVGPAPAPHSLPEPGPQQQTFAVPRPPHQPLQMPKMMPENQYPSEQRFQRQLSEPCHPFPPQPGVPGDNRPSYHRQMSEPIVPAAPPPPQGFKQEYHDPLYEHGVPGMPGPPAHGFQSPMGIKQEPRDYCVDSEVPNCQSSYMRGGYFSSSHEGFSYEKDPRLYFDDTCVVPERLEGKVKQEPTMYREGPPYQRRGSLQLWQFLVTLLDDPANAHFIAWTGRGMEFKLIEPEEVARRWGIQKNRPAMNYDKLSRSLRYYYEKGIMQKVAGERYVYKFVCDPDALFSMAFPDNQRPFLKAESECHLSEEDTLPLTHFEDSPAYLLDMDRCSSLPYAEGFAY
# Chain of ELF4 (Q99607 whole entry): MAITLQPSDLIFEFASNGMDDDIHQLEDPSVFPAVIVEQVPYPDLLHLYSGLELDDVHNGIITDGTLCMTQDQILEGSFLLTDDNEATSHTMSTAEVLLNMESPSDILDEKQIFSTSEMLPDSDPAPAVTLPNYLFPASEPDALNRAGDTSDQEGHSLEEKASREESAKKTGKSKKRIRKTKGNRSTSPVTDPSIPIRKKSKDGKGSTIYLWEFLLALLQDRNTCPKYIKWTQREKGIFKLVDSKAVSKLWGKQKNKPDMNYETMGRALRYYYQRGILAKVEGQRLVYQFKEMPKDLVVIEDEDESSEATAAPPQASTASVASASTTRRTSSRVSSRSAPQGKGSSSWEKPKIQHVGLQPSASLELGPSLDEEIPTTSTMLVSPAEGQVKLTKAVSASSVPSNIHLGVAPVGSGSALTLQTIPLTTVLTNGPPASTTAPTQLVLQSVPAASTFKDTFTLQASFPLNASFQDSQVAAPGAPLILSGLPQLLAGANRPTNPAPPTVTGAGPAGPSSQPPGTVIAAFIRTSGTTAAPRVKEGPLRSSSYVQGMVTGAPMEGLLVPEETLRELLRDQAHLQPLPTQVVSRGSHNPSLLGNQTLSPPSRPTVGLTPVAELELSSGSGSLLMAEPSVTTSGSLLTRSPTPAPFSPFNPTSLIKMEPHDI
# Chain of SPIB (Q01892 whole entry): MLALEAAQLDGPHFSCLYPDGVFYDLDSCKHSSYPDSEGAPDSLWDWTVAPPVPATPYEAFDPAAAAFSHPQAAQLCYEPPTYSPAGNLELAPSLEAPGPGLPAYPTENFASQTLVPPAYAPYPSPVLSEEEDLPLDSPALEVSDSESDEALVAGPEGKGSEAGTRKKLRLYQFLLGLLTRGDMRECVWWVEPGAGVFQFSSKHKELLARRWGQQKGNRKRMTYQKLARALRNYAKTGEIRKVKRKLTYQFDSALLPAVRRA
# Chain of ELF1 (P32519 whole entry): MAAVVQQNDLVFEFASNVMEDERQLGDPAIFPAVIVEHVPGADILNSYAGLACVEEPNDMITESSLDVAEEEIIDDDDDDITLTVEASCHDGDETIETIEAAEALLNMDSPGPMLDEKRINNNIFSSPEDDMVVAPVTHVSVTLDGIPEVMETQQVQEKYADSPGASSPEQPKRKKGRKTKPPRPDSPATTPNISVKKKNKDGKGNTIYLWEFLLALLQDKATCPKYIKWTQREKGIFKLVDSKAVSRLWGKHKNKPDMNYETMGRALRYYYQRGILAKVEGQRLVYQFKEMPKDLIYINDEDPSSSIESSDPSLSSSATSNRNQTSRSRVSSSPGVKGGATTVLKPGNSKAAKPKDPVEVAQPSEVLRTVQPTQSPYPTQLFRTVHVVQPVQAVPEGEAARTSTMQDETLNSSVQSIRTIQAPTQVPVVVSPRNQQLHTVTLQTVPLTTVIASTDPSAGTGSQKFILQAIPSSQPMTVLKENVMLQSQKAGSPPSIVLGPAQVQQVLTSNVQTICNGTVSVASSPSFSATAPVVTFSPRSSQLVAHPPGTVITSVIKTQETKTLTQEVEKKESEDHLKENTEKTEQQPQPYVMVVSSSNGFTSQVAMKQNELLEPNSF
sequence,measurement,setting,value
CTCTCA,binding signal,FLI1,"1.49 fold enrichment (6-mer frequency, TF over GST control)"
same,binding signal,ELK1,"1.47 fold enrichment (6-mer frequency, TF over GST control)"
same,binding signal,GABPA,"1.52 fold enrichment (6-mer frequency, TF over GST control)"
same,binding signal,ERG,"1.36 fold enrichment (6-mer frequency, TF over GST control)"
same,binding signal,ELF1,"1.38 fold enrichment (6-mer frequency, TF over GST control)"
same,binding signal,EHF,"1.36 fold enrichment (6-mer frequency, TF over GST control)"
same,binding signal,SPI1,"1.38 fold enrichment (6-mer frequency, TF over GST control)"
same,binding signal,SPIB,"1.44 fold enrichment (6-mer frequency, TF over GST control)"
same,binding signal,ELK3,"1.57 fold enrichment (6-mer frequency, TF over GST control)"
same,binding signal,FEV,"1.44 fold enrichment (6-mer frequency, TF over GST control)"
same,binding signal,ETV5,"1.35 fold enrichment (6-mer frequency, TF over GST control)"
same,binding signal,HSF1,"1.2 fold enrichment (6-mer frequency, TF over GST control)"
same,binding signal,SPIC,"1.21 fold enrichment (6-mer frequency, TF over GST control)"
same,binding signal,ELF4,"1.42 fold enrichment (6-mer frequency, TF over GST control)"
same,binding signal,ELK4,"1.45 fold enrichment (6-mer frequency, TF over GST control)"
same,binding signal,ETV2,"1.33 fold enrichment (6-mer frequency, TF over GST control)"
same,binding signal,ELF3,"1.47 fold enrichment (6-mer frequency, TF over GST control)"
same,binding signal,CRX,"1.24 fold enrichment (6-mer frequency, TF over GST control)"
same,binding signal,ETV1,"1.51 fold enrichment (6-mer frequency, TF over GST control)"
